Data reported in PubChem BioAssay (NCATS).
Results filed as inconclusive are left out. Calls of active or inactive are those of the source. Unless noted, calls follow the shape of the dose curve; as a rule, active = well fitted curve in the direction sought with a large enough effect; inconclusive = small, poorly fitted or top-dose-only effect, or another doubt; inactive = no such curve, though single readings can be large; an effect the other way counts as inactive or inconclusive. Numbered stars: 1 amine (or outer) side, 2 acyl side, 3 side chain; on linkers, the order of the positions; unused ones are H or OH. Bridge positions count the residues as written; N and C are the ends. Square brackets hold non-standard residues; d marks the D form. Peptide text beside a SMILES is read from it. I, II: the chains in the order shown. Actinocin(9to1) = Cc1c2oc3c(C)ccc(C(=O)[*:1])c3nc-2c(C(=O)[*:2])c(N)c1=O; NMeV = CN[C@H](C(=O)O)C(C)C; Sar = CNCC(=O)O

Columns and labels:
[1] = qHTS assay for measurement of the activity of small molecule inhibitors on Zika virus induced Caspase-3 activity in human iPSC derived neural progenitor cells (hNPCs) (AID 1224857); also: % of control where 0% means no effect; nearly all actives have a fitted effect of over 65% in size
Procedure, shortened: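 Cells were plated at 350 per well and grown 16 to 20 hours. Compound pretreatment lasted one hour, after which ZIKV (2 FFU/cell) was added for 6 hours. Percent inhibition was normalized between uninfected and infected controls.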

[2] = qHTS assay for measurement of the activity of small molecule inhibitors on Zika virus induced Caspase-3 activity in human astrocytoma cells (AID 1224859);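 also: plate controls were ZIKV-infected untreated cells for no effect and uninfected cells for full effect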
Procedure, shortened: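 Percent inhibition of virus-induced caspase-3/7 signal is calculated against uninfected and ZIKV-infected control cells. Cells are SNB-19, infected at 2 FFU/cell for 6 h after 1 h compound exposure.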

[3] = P-glycoprotein substrates identified in KB-3-1 adenocarcinoma cell line, qHTS therapeutic library screen (AID 1346986); details: KB-3-1 parental cells viability, CellTiter-Glo, 72 h; at 44.5 µM (top of the series); also: nearly all actives have a fitted effect of over 60% in size
Procedure, shortened: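 In 1536-well format, 500 cells/well received pinned compound titrations and were incubated 72 h, 5% CO2. Viability was read by CellTiter-Glo; cytotoxic if AC50 < 10 uM and efficacy >50%.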

[4] = P-glycoprotein substrates identified in KB-8-5-11 adenocarcinoma cell line, qHTS therapeutic library screen (AID 1346987); also: nearly all actives have a fitted effect of over 65% in size; also: potency is read from the fitted curve at half-maximal effect
Procedure, shortened: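 Luminescence from CellTiter-Glo, read 5 min after addition, quantified survival of KB-8-5-11 (P-gp-overexpressing) cells exposed to compounds for 72 h. AC50 was derived from concentration-response curves.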

[5] = NS1 protein of Zika virus - qHTS assay to identify small molecule inhibitors in human HEK 293 cells (AID 1347053); also: nearly all actives have a fitted effect of over 55% in size; also: potency is read from the fitted curve at half-maximal effect;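 as to activity change, negative = inhibition: plate controls were infected untreated cells for no effect and uninfected cells for full effect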
Procedure, shortened: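 In this cell-based screen, HEK 293 cultures received compound for one hour before Zika MR766 at MOI = 0.5. NS1 was quantified 24 hours later by TR-FRET, normalized to virus-free wells and infected wells.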

[6] = qHTS assay to identify small molecule inhibitors of chordoma cells - UCH-2 (AID 1259356); also: % is scaled to controls: 0 for no effect and ±100 for the full control effect
[7] = qHTS profiling of the MIPE4 collection as inhibitors of Plasmodium falciparum (3D7) proliferation (AID 743344; call rule not given here;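 also: scaled between DMSO vehicle wells and 0.29 µM artemisinin as full inhibition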); details: P. falciparum 3D7 in erythrocytes, SYBR Green DNA fluorescence, 72 h; at 28.5 µM (top of the series) unless noted
Procedure, shortened: (§1)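 Parasite DNA was quantified by SYBR Green I fluorescence (ex 485, em 535 nm) after overnight lysis in saponin/Triton buffer at room temperature. Cultures at 0.3% parasitemia and 2.5% hematocrit were first exposed to compound for 72 h at 37 C; signals were normalised to artemisinin (0.29 uM) and vehicle wells.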

[8] = qHTS profiling of the MIPE4 collection as inhibitors of Plasmodium falciparum (DD2) proliferation (AID 743345; call rule not given here); details: P. falciparum Dd2 in erythrocytes, SYBR Green DNA, 72 h; at 28.5 µM (top of the series) unless noted
Procedure, shortened: as §1

[9] = qHTS profiling of the MIPE4 collection as inhibitors of Plasmodium falciparum (DD2) proliferation (Rep 2) (AID 743346; call rule not given here); details: P. falciparum Dd2 in erythrocytes, SYBR Green DNA, 72 h; at 28.5 µM (top of the series) unless noted
Procedure, shortened: as §1

[10] = qHTS profiling of the MIPE4 collection as inhibitors of Plasmodium falciparum (HB3) proliferation (AID 743347; call rule not given here;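 also: plate controls were DMSO vehicle wells for no effect and artemisinin wells for full effect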); details: P. falciparum HB3 in erythrocytes, SYBR Green DNA, 72 h; at 28.5 µM (top of the series) unless noted
Procedure, shortened: as §1

[11] = Identifying Small Molecule Inhibitors of Pancreatic Cancer Stem Cells (SN12C, Adherent) (AID 1259358); details: viability/growth inhibition;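 also: potency is read from the fitted curve at half-maximal effect; cell survival measured after 48 h of compound exposure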
Procedure, shortened: (§2)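 Endpoint: ATP-based luminescence, 48 h drug exposure. Bortezomib at 9.2 uM final as full-kill control; DMSO vehicle as negative control; activity normalized between vehicle and cell-free wells.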

[12] = Identifying Small Molecule Inhibitors of Pancreatic Cancer Stem Cells (SN12C, Spheroid) (AID 1259360); details: SN12C spheroid viability; also: potency is read from the fitted curve at half-maximal effect
Procedure, shortened: as §2

[13] = Identifying Small Molecule Inhibitors of Pancreatic Cancer Stem Cells (A278, Adherent) (AID 1259361);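 also: viability read after 48 h compound exposure; nearly all actives have a fitted effect of over 35% in size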
Procedure, shortened: as §2

[14] = Identifying Small Molecule Inhibitors of Pancreatic Cancer Stem Cells (Panc1, Adherent) (AID 1259362); details: viability; also: potency is read from the fitted curve at half-maximal effect
Procedure, shortened: as §2

[15] = Natriuretic polypeptide receptor (hNpr1) antagonism - Pilot counterscreen GloSensor control cell line (AID 1347045; calls by dose curve; also: % is scaled to controls: 0 for no effect and ±100 for the full control effect)
Procedure, shortened: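 Cells were first seeded and incubated overnight at 37C, then loaded with 2% GloSensor substrate for 2 h. Compounds were added for 30 min at room temperature, followed by a baseline read, 50 uM SNP and a final read after 20 min.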

[16] = molecular target: Atrial natriuretic peptide receptor 1 (Homo sapiens) (UniProt P16066); experiment: Natriuretic polypeptide receptor (hNpr1) antagonism - Pilot screen (AID 1347049; calls by dose curve;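 also: agonist-evoked cGMP luminescence read 20 min after hNppA addition; % is scaled to controls: 0 for no effect and ±100 for the full control effect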)
Procedure, shortened: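 cGMP-sensor HEK293/hNpr1 cells, 1500/well, plated overnight at 37C. 2% GloSensor reagent, 2 h RT. Compound (23 nL pin transfer) 30 min RT, baseline luminescence pre-read. 0.1 nM hNppA, 20 min RT, post-read.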

[17] = qHTS assay to identify small molecule inhibitors of chordoma cells - UCH-1 (AID 1259355); also: % is scaled to controls: 0 for no effect and ±100 for the full control effect; nearly all actives have a fitted effect of over 55% in size
Procedure, shortened: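 Screening used approved and investigational drugs in 15-point titration against 800 seeded cells per well. A fixed combination of auranofin with camptothecin, doxorubicin, rubitecan and topotecan followed compound addition, and growth was scored by CellTiter-Glo after 48hr.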

[18] = Identifying Small Molecule Inhibitors of Pancreatic Cancer Stem Cells (A2780, Spheroid) (AID 1259357); details: A2780 spheroid viability;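 also: spheroids pre-formed over 14 days in stem cell medium on hydrogel; potency is read from the fitted curve at half-maximal effect; compound exposure lasted 48 h before the ATP luminescence read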
Procedure, shortened: as §2

[19] = Identifying Small Molecule Inhibitors of Pancreatic Cancer Stem Cells (Panc1, Spheroid) (AID 1259359); details: Panc1 spheroid cancer stem cell viability;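 also: potency is read from the fitted curve at half-maximal effect; compound exposure lasted 48 h before reading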
Procedure, shortened: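 After a 4 h attachment period, compounds were pinned into wells and cultures held 48 h under standard incubator conditions. Viability was then measured as CellTiter-Glo luminescence following 10 min at room temperature.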

Chain of Atrial natriuretic peptide receptor 1 (Homo sapiens) (P16066 whole entry, looked up): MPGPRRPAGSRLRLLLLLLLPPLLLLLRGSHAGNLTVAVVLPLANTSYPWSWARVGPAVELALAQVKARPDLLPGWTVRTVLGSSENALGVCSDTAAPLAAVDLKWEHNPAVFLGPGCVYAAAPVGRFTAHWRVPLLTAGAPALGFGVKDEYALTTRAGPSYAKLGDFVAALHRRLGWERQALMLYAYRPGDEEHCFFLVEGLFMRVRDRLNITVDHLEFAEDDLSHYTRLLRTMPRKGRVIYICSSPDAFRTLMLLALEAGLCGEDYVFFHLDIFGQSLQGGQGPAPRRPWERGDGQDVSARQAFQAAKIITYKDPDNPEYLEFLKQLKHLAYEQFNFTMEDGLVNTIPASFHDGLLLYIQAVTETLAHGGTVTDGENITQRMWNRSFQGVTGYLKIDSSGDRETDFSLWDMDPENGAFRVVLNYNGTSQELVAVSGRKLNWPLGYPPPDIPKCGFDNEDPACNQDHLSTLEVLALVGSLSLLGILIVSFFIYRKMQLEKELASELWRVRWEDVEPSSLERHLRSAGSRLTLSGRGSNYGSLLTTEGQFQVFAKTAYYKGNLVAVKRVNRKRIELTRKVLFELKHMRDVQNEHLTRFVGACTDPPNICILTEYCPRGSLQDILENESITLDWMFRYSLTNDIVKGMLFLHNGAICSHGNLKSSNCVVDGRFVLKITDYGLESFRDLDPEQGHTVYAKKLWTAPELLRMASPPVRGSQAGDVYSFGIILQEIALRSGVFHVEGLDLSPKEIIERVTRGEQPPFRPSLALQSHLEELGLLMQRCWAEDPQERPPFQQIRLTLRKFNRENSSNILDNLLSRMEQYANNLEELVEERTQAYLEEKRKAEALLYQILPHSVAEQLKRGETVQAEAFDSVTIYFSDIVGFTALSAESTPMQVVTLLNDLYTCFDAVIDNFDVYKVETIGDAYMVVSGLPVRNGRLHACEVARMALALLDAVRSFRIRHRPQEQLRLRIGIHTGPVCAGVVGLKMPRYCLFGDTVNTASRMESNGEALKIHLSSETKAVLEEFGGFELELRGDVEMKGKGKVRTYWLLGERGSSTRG

CCCCS(=O)(=O)N[C@@H](Cc1ccc(OCCCCC2CCNCC2)cc1)C(=O)O
inactive: outcome [1] | outcome [2] | outcome [3] | Potency [4] | Potency [5]

C[C@@H]1C[C@H]2[C@@H]3CCC4=CC(=O)C=C[C@]4(C)[C@@]3(F)[C@@H](O)C[C@]2(C)[C@H]1C(=O)CO
inactive: outcome [1] | outcome [2] | Potency [5]

C/C=C(/C(=C/C)c1ccc(O)cc1)c1ccc(O)cc1
inactive: outcome [1] | outcome [2] | Potency [6] | Potency [5]

Oc1ccc(Cl)cc1Sc1cc(Cl)ccc1O
inactive: outcome [1] | outcome [2] | Potency [6] | Potency [5]

C[C@H](CCC(=O)O)[C@H]1CC[C@H]2[C@@H]3C(=O)C[C@@H]4CC(=O)CC[C@]4(C)[C@H]3CC(=O)[C@]12C
inactive: outcome [1] | outcome [2] | Potency [4] | Potency [5]

C[C@H](O)C(=O)Nc1c(I)c(C(=O)NC(CO)CO)c(I)c(C(=O)NC(CO)CO)c1I
inactive: outcome [1] | outcome [2] | Potency [4] | Potency [5]

COc1cc2c(cc1O)CC[C@@H]1[C@@H]2CC[C@]2(C)[C@@H](O)CC[C@@H]12
96.4%: parasite growth remaining, % of DMSO control (lower = more inhibition) [8]
83.5%: parasite growth, % of DMSO control [7] | growth, % of control [10]
130%: parasite growth, % of control (lower = inhibition) [9]
active: Potency [11] 2350 nM | Potency [12] 5900 nM | IC50 (viability decrease) [13] 935 nM | Potency [14] 1050 nM
inactive: outcome [1] | outcome [2] | outcome [15] | outcome [16] | Potency [5]

O=c1[nH]c(=O)n([C@H]2CCCO2)cc1F
inactive: outcome [1] | outcome [2] | Potency [4] | Potency [5]

CC1(C)O[C@@H]2[C@@H](CO[C@@]3(COS(N)(=O)=O)OC(C)(C)O[C@@H]23)O1
inactive: outcome [1] | outcome [2] | Potency [4] | Potency [5]

CC(=O)OCC(=O)[C@@]1(O)CC[C@H]2[C@@H]3CCC4=CC(=O)C=C[C@]4(C)[C@H]3[C@@H](O)C[C@@]21C
inactive: outcome [1] | outcome [2] | Potency [6] | Potency [5]

COc1ccc(OC)c(C(O)CNC(=O)CN)c1 (configuration not stated)
inactive: outcome [1] | outcome [2] | Potency [5]

CN1CCCC(CC2c3ccccc3Sc3ccccc32)C1 (configuration not stated)
inactive: outcome [2] | Potency [17] | Potency [6]

CCCCCCCCCCCCCCCC[N+](C)(C)CC
inactive: outcome [2] | Potency [17]

OC(CCN1CCCCC1)(c1ccccc1)c1ccccc1
inactive: outcome [1] | outcome [2] | Potency [6] | Potency [5]

CCCC(=O)O[C@]1(C(=O)CO)CC[C@H]2[C@@H]3CCC4=CC(=O)CC[C@]4(C)[C@H]3[C@@H](O)C[C@@]21C
inactive: outcome [1] | outcome [2] | Potency [4] | Potency [5]

Cc1ccc(Nc2c(F)cccc2Cl)c(CC(=O)O)c1
inactive: outcome [1] | outcome [2] | Potency [4] | Potency [5]

COC(=O)[C@@H]1CC2=CC(=O)CC[C@]2(C)[C@@]23O[C@@H]2C[C@@]2(C)[C@@H](CC[C@@]24CCC(=O)O4)[C@H]13
inactive: outcome [1] | outcome [2] | Potency [4] | Potency [5]

CC(C)n1nc(-c2cc3cc(O)ccc3[nH]2)c2c(N)ncnc21
inactive: outcome [1] | outcome [2]
active: Potency [4] 366 nM

CC(C)(C)CC(C)(C)c1ccc(OCCOCC[N+](C)(C)Cc2ccccc2)cc1
inactive: outcome [1] | outcome [2] | Potency [4]

CC(C)(C)NC(=O)[C@@H]1CN(Cc2cccnc2)CCN1C[C@@H](O)C[C@@H](Cc1ccccc1)C(=O)N[C@H]1c2ccccc2C[C@H]1O
inactive: outcome [1] | outcome [2] | Potency [4] | Potency [5]

CCn1cc(C(=O)O)c(=O)c2cnc(N3CCCC3)nc21
inactive: activity change, negative = inhibition [1] -4.24% [at 9.06 µM] | activity change, negative = inhibition [2] 4.3% [at 9.06 µM] | Potency [4] | activity change, negative = inhibition [5] -25.1% [at 9.2 µM]

CC1(C)OC[C@@H](COC(=O)CCc2ccc(OC[C@@H](O)CNCCNC(=O)N3CCOCC3)cc2)O1
inactive: outcome [1] | outcome [2] | Potency [4]

CNC(=O)CN(CCN(CCN(CC(=O)[O-])CC(=O)NC)CC(=O)[O-])CC(=O)[O-].O.[Gd+3]
inactive: outcome [1] | outcome [2] | Potency [4] | Potency [5]

O=c1ccc2ccccc2o1
inactive: outcome [1] | outcome [2] | Potency [4] | Potency [5]

CN(C(=O)CN(CCO)CC(=O)N(C)C(C)(C)Cc1ccccc1)C(C)(C)Cc1ccccc1
inactive: outcome [2] | Potency [17]

Nc1ccn([C@@H]2O[C@H](CO)[C@@H](O)C2(F)F)c(=O)n1
active: Potency [18] 481 nM | Potency [11] 54 nM | Potency [19] 17.1 nM | Potency [5] 3160 nM
inactive: outcome [1] | outcome [2]

CN(C)CC/C=C1\c2ccccc2Sc2ccc(Cl)cc21
inactive: outcome [1] | outcome [2] | Potency [6] | Potency [5]

COC(=O)CCc1ccc(OCC(O)CNC(C)C)cc1 (configuration not stated)
inactive: outcome [1] | outcome [2] | Potency [4] | Potency [5]

NC[C@H]1O[C@H](O[C@H]2[C@H](O)[C@@H](O[C@H]3O[C@H](CO)[C@@H](O)[C@H](N)[C@H]3O)[C@H](N)C[C@@H]2N)[C@H](N)[C@@H](O)[C@@H]1O
inactive: outcome [1] | outcome [2] | Potency [4] | Potency [5]

Cc1c2oc3c(C)ccc(C(=O)N[C@@H]4C(=O)N[C@H](C(C)C)C(=O)N5CCC[C@H]5C(=O)N(C)CC(=O)N(C)[C@@H](C(C)C)C(=O)O[C@@H]4C)c3nc-2c(C(=O)N[C@@H]2C(=O)N[C@H](C(C)C)C(=O)N3CCC[C@H]3C(=O)N(C)CC(=O)N(C)[C@@H](C(C)C)C(=O)O[C@@H]2C)c(N)c1=O (I: T[dV]P[Sar][NMeV] / II: T[dV]P[Sar][NMeV]; ester I:1-I:C, II:1-II:C; linker I:N-II:N via Actinocin(9to1))
inactive: outcome [1] | outcome [2] | Potency [6] | Potency [5]
